Screens deposited in PubChem by several laboratories.
GRIN3A LBD mod = binders of NR3A ligand-binding domain, primary screen, biophysical, differential scanning fluorimetry, uHTS. NR3A LBD differential scanning fluorimetry, Tm shift; 0% = protein alone, 100% = glycine-bound protein. Tm shift relative to glycine control, % at 25 µM. AID 1259313, 2017. Glutamate receptor ionotropic, NMDA 3A (GRIN3A) ligand-binding domain. hit rate 2.5% among 340,000;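 active means melting temperature shift of at least 10% of the positive control shift, at one fixed dose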
NALP1 yeast inh = NALP1 inflammasome inhibitors in reconstituted yeast, colorimetric, S. cerevisiae, triplicate retest; hit rate 0.61% among 280,000; inhibition, % at 10 µM; S. cerevisiae NALP1/ASC/caspase-1 growth, X-gal OD620, 72 h; in the data active means inhibition mostly above about 24%, no sharp cut-off; inactive means mostly below about 32%
CR mimetic SO = reduction of superoxide in aged yeast, primary screen, HTS. S. cerevisiae aged cells, superoxide DHE fluorescence; hits give low values. superoxide response (% of plate mean), % at 10 µM. hit rate 0.18% among 330,000. AID 2690, 2010;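 active means superoxide response under a set limit, about three screen SD below normal, cut at about 65% in these data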;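 further: yeast aged for seven days with compound at 30 °C before DHE staining; 100% = average MFI of all compound-treated wells on the plate with controls excluded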
dFosB activator = activators of delta FosB homodimer, primary screen, biochemical, fluorescence polarization, TAMRA-CDK5 oligo, single point | activation, % at 25 µM | Protein FosB (Mus musculus), P13346 | purified delta FosB; percent of positive-control signal above neutral wells | hit rate 0.99% among 340,000;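 active means mean activation above about 17%, with every replicate also reaching it, limit read from the data, passing the limit was not always enough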
Target sequence (P13346 whole entry, looked up): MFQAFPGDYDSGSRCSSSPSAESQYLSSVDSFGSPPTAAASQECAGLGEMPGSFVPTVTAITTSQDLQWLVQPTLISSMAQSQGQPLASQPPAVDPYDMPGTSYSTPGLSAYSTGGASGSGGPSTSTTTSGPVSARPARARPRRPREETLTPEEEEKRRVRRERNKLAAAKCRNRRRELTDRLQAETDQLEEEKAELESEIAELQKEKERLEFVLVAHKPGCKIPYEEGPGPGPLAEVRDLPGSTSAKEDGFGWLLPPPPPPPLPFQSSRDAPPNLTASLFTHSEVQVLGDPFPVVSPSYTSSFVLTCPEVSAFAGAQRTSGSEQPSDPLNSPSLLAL
UBC13 polyUb = UBC13 polyubiquitin chain formation inhibitors, primary screen, biochemical, TR-FRET, uHTS | Ubiquitin-conjugating enzyme E2 N (Homo sapiens), P61088 | inhibition, % at 20 µM | hit rate 0.47% among 330,000; in the data active means inhibition above about 45%, passing the limit was not always enough
Target sequence (P61088 whole entry, looked up): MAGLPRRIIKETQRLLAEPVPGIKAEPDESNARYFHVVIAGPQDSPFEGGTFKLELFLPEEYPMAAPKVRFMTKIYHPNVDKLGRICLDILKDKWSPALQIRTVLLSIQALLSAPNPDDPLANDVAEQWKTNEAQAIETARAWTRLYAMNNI
* marks the source's active call; other numbers are inactive results; nt = no result given; ! = a repeat was not active. Sampled rows, rich in hits. Any-hit rate of the full collection: about 4.3%.

SMILES	GRIN3A LBD mod	NALP1 yeast inh	CR mimetic SO	dFosB activator	UBC13 polyUb
Cn1c(=O)[nH]c(=O)c2c1nc(N1CCN(CCO)CC1)n2Cc1ccccc1	1.7	13.4	105.9	1.1	4.4
CCc1nc(Nc2ccc3c(c2)OCCO3)c2oc3ccccc3c2n1	-1.7	33.8*	97.6	-8.1	13.3
CCOC(=O)c1cc(-c2ccccc2C)nn1CC1CC(c2ccc(OC)cc2)=NO1 (stereo unspecified)	-0.2	nt	104.5	5.3	1.0
Cc1cc(C(=O)NC2Cc3ccccc3C2)c(C)o1	-0.7	16.0	100.8	1.1	0.4
COc1ccc(NC(=O)c2cc([N+](=O)[O-])ccc2NC(=O)CNCc2ccccn2)c(OC)c1	-1.5	0.9	94.6	-9.2	-13.9
CCn1c2ccccc2c2cc(NC(=O)COC(=O)c3ccc(O)cc3)ccc21	14.8*	nt	76.1	15.3	1.5
Clc1ccc(-c2csc(Nc3cccnc3)n2)cc1	14.6*	nt	87.8	-3.2	8.6
CCOC(=O)c1ccc(NC(=S)NCCC2=CCCCC2)cc1	13.0*	18.2	103.4	-4.3	-2.9
COc1ccc(S(=O)(=O)NCC(=O)N(CC(=O)NCc2ccco2)C2CCCC2)cc1	-3.0	-18.9	97.2	-1.6	0.4
COc1ccc(OC)c2c1sc(=NC(=O)c1ccco1)n2C	16.1*	-4.4	115.9	-3.9	36.8
CC(=O)c1ccc(NC(=O)C2CCCN(S(=O)(=O)c3cccc4nonc34)C2)cc1 (stereo unspecified)	1.2	32.6	84.5	-17.9	-5.0
O=C(c1ccc2ccccc2c1)N1CCN(c2ccc([N+](=O)[O-])c(N3CCOCC3)c2)CC1	17.3*	5.1	117.0	-7.1	-11.4
O=C(NCc1ccccc1)C1=C[C@H](C2CC2)C[C@H](OCCCCO)O1	-1.8	-6.4	101.9	-6.5	5.6
CC(C#N)(Nc1ccc(Cl)cc1)c1cccnc1 (stereo unspecified)	16.4*	32.6	106.2	0.1	4.5
Cc1ccc(NC(=O)COc2ccc(C(=O)c3ccccc3)cc2)c(O)c1	-2.7	16.4	96.7	-0.2	1.3
Cc1cc(C(C#N)c2ccccc2)n2ncnc2n1 (stereo unspecified)	3.1	10.0	99.5	0.6	2.9
O=[N+]([O-])c1ccc(-c2ccc(/C=N/O)o2)cc1	33.0*	-2.9	71.1	nt	-2.6
CCN(CC)CCn1c(NCc2ccccn2)nc2ccccc21	-0.7	42.1*	100.5	-7.5	2.1
COc1cc(NC(=O)c2cccs2)cc(OC)c1	5.7	65.2*	104.5	-3.1	3.2
COc1ccccc1NS(=O)(=O)c1ccc2nc(CCl)[nH]c2c1	1.3	20.1	104.8	-7.1	2.2
Cc1ccccc1OCC(O)Cn1c(=N)n(CCN2CCOCC2)c2ccccc21 (stereo unspecified)	-0.6	42.8*!	96.8	-10.9	6.7
COc1ccc(NC(=O)Nc2ccc(N(C)C)cc2)cc1	11.8*	10.6	103.2	-1.0	-21.1
CCc1nc2ccccc2[nH]c1=O	-0.4	0.5	87.7	-4.5	30.8
COc1cc(OCc2ccccc2)c(C(=O)/C=C/c2ccc3c(c2)OCO3)c(OC)c1OC	1.5	nt	93.0	-7.1	1.1
CCN1CC(C)(C)N(C(=O)c2ccccc2)CC1(C)C	-5.6	nt	nt	-10.8	nt
SMILES	GRIN3A LBD mod	NALP1 yeast inh	CR mimetic SO	dFosB activator	UBC13 polyUb
CSc1cccc(CN2CCC(n3nccc3NC(=O)C3CC3)CC2)c1	-1.6	-4.5	92.9	-1.7	4.9
Cc1ccc(/C=C/C(=O)Nc2cc(S(=O)(=O)N3CCOCC3)ccc2N2CCOCC2)cc1	0.3	nt	61.6*	-14.3	0.6
CCOC(=O)c1c(NC(=O)C2CCCO2)sc(C(N)=O)c1C (stereo unspecified)	-3.4	31.8	115.2	-2.8	16.5
O=S(=O)(Nc1nc2ccccc2nc1N1CCN(CCO)CC1)c1cc(F)ccc1F	1.2	nt	103.9	-9.2	-10.9
CC[C@H]1OC(=O)[C@H](C)[C@@H](O[C@H]2C[C@@](C)(OC)[C@@H](O)[C@H](C)O2)[C@H](C)[C@@H](O[C@@H]2O[C@H](C)C[C@H](N(C)C)[C@H]2O)[C@](C)(O)C[C@@H](C)C(=O)[C@H](C)[C@@H](O)[C@]1(C)O	-1.1	4.2	86.9	-4.9	nt
CCCc1cc(=O)[nH]c(SCC(=O)Nc2oc(C)c3c(C)n[nH]c(=O)c23)n1	-1.9	nt	102.2	4.7	-10.5
COc1ccc(NC(=O)Nc2ccc3nonc3c2)cc1	18.7*	1.4	77.3	nt	-10.4
O=C(Nc1cccc(-c2csc(-c3ccccc3)n2)c1)c1cccs1	23.9*	-8.3	79.8	-12.9	10.1
Cc1cc2nc(-c3ccc(SCC(=O)Nc4ccc(S(=O)(=O)N5CCCC5)cc4)nc3)[nH]c2cc1C	21.3*	33.5	107.6	-0.9	1.5
Cc1ccc(N2C(=O)C3CCC(C)(C2=O)C3(C)C)cc1 (stereo unspecified)	-0.1	15.6	96.0	3.8	3.2
Cc1ccc(NC(=O)CSc2ccc(-c3ccc4c(c3)OCO4)nn2)cc1F	-3.4	18.8	114.3	-10.2	1.0
COc1cc(OC)c(NC(=S)Nc2cc(Cl)cc(Cl)c2)cc1Cl	26.7*	33.3	99.6	6.3	2.2
CCCn1c(N)c(C(=O)CN(C)CC(=O)Nc2ccc(F)cc2)c(=O)[nH]c1=O	1.1	nt	99.7	-5.7	0.7
COc1ccccc1OCC(=O)OCC(=O)Nc1sccc1C(N)=O	-0.6	21.4	100.3	1.3	4.2
O=C(CCCCCN1C(=O)c2ccccc2C1=O)Nc1ccccc1	-9.7	-12.5	105.2	-1.4	13.8
CS(=O)(=O)Nc1ccc(C(=O)Nc2ccc3ccccc3c2)cc1	30.8*	15.5	99.8	2.1	1.1
CCOC(=O)c1sc(NC(=O)c2ccc(S(=O)(=O)N3CCCCC3)cc2)nc1-c1ccccc1	12.6*	25.2	99.0	4.3	17.7
CCOc1cc(C2Nc3cccc4cccc(c34)N2)ccc1O	-5.6	2.4	97.1	31.7*	-35.7
C=C(C)C1CC=C(C)C(=NNC(=O)c2ccncc2)C1 (stereo unspecified)	11.2*	nt	nt	-4.5	nt
COc1ccc(-c2cc(=O)c3c(O)c(OC)c(O)cc3o2)cc1	12.3*	2.9	112.7	-3.6	3.2
O=C(CCCn1c(=O)c2sccc2n(Cc2ccc(F)cc2)c1=O)NCc1ccco1	-2.7	30.2	91.4	-7.4	11.0
CCN(CC)CCC(=O)Nc1cccc2c1C(=O)c1ccccc1C2=O	-0.6	15.0	123.3	35.0*	-66.8
CC(=O)Nc1ccc(NC(=O)C(C)OC(=O)c2ccc(S(=O)(=O)N3CCCCC3)cc2)cc1 (stereo unspecified)	-5.3	nt	103.4	58.2*	-17.0
COc1cc(NC(=O)CN2CCN(CC(=O)Nc3ccccc3OC)CC2)cc(OC)c1	-1.5	6.7	93.8	-5.7	16.8
CCOC(=O)c1ccc(NC(=O)COc2ccc(-n3cnnn3)cc2)cc1	30.9*	2.3	109.7	8.9	-13.0
